Our source for the AC50 and outcome values is PubChem BioAssay (EPA / NIEHS).

Each structure is given as a SMILES string. The source made the active and inactive calls. Rule for the calls: active = hit-call score of the fitted dose curve at least 0.9, where 1 is the maximum; inactive = score below 0.9. Peptide text beside a SMILES is read from it.

The experiment can be described thus: ATG_NFI_CIS: Attagene CIS-FACTORIAL HepG2 Assay for human Nuclear Factor I (NFI) (AID 2282989). To be noted: HepG2 cis-regulatory reporter, NFI response element transcription; actives raise or lower the signal. How it is done: ATG_CIS is a cell-based, multiplexed-readout assay that uses HepG2, a human liver cell line, with measurements taken at 24 hours after chemical dosing in a 24-well plate.ATG_NFI_CIS is one of 52 assay component(s) measured or calculated from the ATG_CIS assay. It is designed to make measurements of mRNA induction, a form of inducible reporter, as detected with fluorescence intensity signals by Reverse transcription polymerase chain reaction (RT-PCR) and Capillary electrophoresis technology.Data from the assay component ATG_NFI_CIS was analyzed into 1 assay endpoint. This assay endpoint, ATG_NFI_CIS, was analyzed with bidirectional fitting relative to DMSO as the negative control and baseline of activity. Using a type of inducible reporter, measures of mRNA for gain or loss-of-signal activity can be used to understand the reporter gene at the transcription factor-level as they relate to the gene NFIA. Furthermore, this assay endpoint can be referred to as a primary readout, because this assay has produced multiple assay endpoints where this one serves a reporter gene function. To generalize the intended target to other relatable targets, this assay endpoint is annotated to the dna binding intended target family, where the subfamily is nuclear factor I.
Human liver HepG2 cells are transiently transfected with multiple reporter transcription units (MRTUs) in 6-well plates using FuGene 6 reagent (Roche; 3 ml FuGene/1 mg DNA). The MRTU constructs are regulated by a cis-regulating element (promoter). […] A major difference between the CIS and TRANS system is that in CIS activities of endogenous TFs are measured, whereas the TRANS assay evaluates changes in activities of exogenous, chimeric NR-Gal4 proteins. […] At the end of 24 hour incubation, total RNA was isolated using TriZol reagent (Invitrogen). The isolated RNA is then reverse-transcribed using oligo(dT) primer and Mo-MLV reverse transcriptase (Invitrogen) with DNAse I (Ambion) treatment for 30 min. The one-tenth of the produced cDNA was amplified by PCR using Taq DNA polymerase (Invitrogen) and two reporter sequence-specific primers. The PCR products were fluorescently labeled by primer extension with 6-arboxyfluorescein (6-FAM) 5'-labeled reporter sequence-specific primer (2 min at 95 C, 20 s at 68 C and 10 min at 72 C) and these products were digested with 5U of HpaI (New England Biolabs) for 2h at 37 C. The fragments were purified using Qiaquick PCR columns (Qiagen), analyzed on an ABI 3130xL genetic analyzer (Applied Biosystems) with peak positions identified by using a set of X-rhodamine (ROX)-labeled MapMarker1000 molecular weight standards (BioVentures). The raw capillary electrophoresis data was processed using Attagraph software (Attagene).
Regarding `c1ccc2sc(SSN3CCOCC3)nc2c1`, the AC50 was 75 µM (active). Consider `c1ccc2cnccc2c1`, for which the outcome was inactive. Consider `CCOC(=O)c1ccccc1C`, for which the outcome was inactive.

Regarding `CC1(C)[C@@H]2CC[C@@]1(C)C(=O)C2`, the outcome was inactive. Same read-out and setting: the result for `CCc1cccc(CC)c1` reads “inactive”; that for `C=CC(C)(O)CC/C=C(\C)CC` (stereo not given), “inactive”. On to `CCCCC1CCC(=O)O1` (stereo not given), for which the result was inactive. Same read-out and setting: the result for `C=C[Si](OCCOC)(OCCOC)OCCOC` reads “inactive”; that for `CCC(C)C(=O)OCCc1ccccc1` (stereo not given), “inactive”. Same read-out and setting: the result for `O=C(OCc1ccccc1)c1ccc(O)cc1` reads “inactive”. In the case of `C=CCCCCCCCCO`, the molecule was called inactive. Same read-out and setting: the result for `COc1cc(C)ccc1O` reads “inactive”. Still for that read-out and setting: the result for `c1ccc(-c2nc3ccccc3[nH]2)cc1` reads “inactive”; that for `CCCCCCCC(=O)OCC`, “inactive”.

`CCCCCCCCCCCC(C)=O`: the result was inactive. `C=CC(=O)OCCCCCCCCCC`: the call was inactive. On the same count and under the same terms, the result for `C=C(C)[C@@H]1CC=C(C)CC1` reads “inactive”; that for `[Cl][Sc]([Cl])[Cl]`, “inactive”; that for `Cc1cc(=O)[nH]c(=O)[nH]1`, “inactive”. With `CC(C)c1ccc(O)c(C(C)C)c1`, the molecule was called inactive. Still for that read-out and setting: the result for `CC(C)=NNC(N)=S` reads “inactive”; that for `C=C(C)C(=O)OCCOC(=O)C(=C)C`, “inactive”. The same measure, in the same setting: the result for `CC(C)(CO)COC(=O)C(C)(C)CO` reads “inactive”; that for `COc1ccc(C(=O)/C(Br)=C\C(=O)O)cc1`, “inactive”; that for `C=C(C)C(=O)OCC(O)COc1ccc(C(C)(C)c2ccc(OCC(O)COC(=O)C(=C)C)cc2)cc1` (stereo not given), “inactive”. Consider `CC1(C)CC(O)CC(C)(C)N1[O]`, for which the result was inactive. Take `CCC1(C)C(=O)N(Cl)C(=O)N1Cl` (stereo not given): the AC50 was 60.6 µM (active). Turning to `COc1nccnc1CC(C)C`, the molecule was classed as inactive.

For the molecule `CC=C(C)C=CC=C(C)C`, the result was inactive. On the same count and under the same terms, the result for `CC12CCC(CC1)C(C)(C)O2` reads “inactive”; that for `[Cl][Eu]([Cl])[Cl]`, “inactive”; that for `COC(=O)[C@H](Cc1ccccc1)NC(=O)[C@@H](N)CC(=O)O` (H-Asp-Phe-OMe), “inactive”. In the case of `CCOC(=O)C1=NOC(c2ccccc2)(c2ccccc2)C1`, the outcome was inactive. As to `C/C=C/C=C/CCCCCCCO`, the molecule was classed as inactive. Consider `CC(=O)OC1CCCCC1C(C)(C)C` (stereo not given), for which the molecule was classed as inactive. As for `CCCCCCCCCCCC(=O)OCC`, the molecule was classed as inactive. Still for that read-out and setting: the result for `Nc1nc(N)nc(-c2ccccc2)n1` reads “inactive”; that for `CC(=O)OCCc1ccccc1`, “inactive”; that for `O=C(O)c1ccc2c(c1)C(=O)OC2=O`, “inactive”. On the same count and under the same terms, the result for `CCCCCCCCCCCCCc1ccccc1` reads “inactive”.

By AC50 is commonly meant the midpoint of the concentration-response curve, whichever way the signal moves.
